Holding throughout (test): NCI-60 one-dose screen, 48 h (100 = growth as untreated, 0 = no growth, -100 = all killed)
Holding throughout (conditions): 10 µM unless noted

For assay [1], the system named is SR leukemia.
Assay [2] concerns RPMI-8226 leukemia.
The test system of assay [3] is OVCAR-8 ovarian.
In assay [4] the test system is OVCAR-5 ovarian.
In assay [5] the test system is OVCAR-4 ovarian.
In assay [6] the test system is SK-OV-3 ovarian.
The test system of assay [7] is IGROV1 ovarian.
For assay [8], the system named is OVCAR-3 ovarian.
Assay [9] concerns HS 578T breast.
For assay [10], the system named is NCI/ADR-RES ovarian.

The results in this text go back to PubChem BioAssay (NCI).

This is part of a sample that, as a whole, favours compounds with a hit. Of some 83,000 tested, about 20% had one in any assay.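 Results are percent growth after 48 hours of single-concentration exposure. 100 means growth as in untreated cells, lower positive values show inhibition; negative values down to -100 show cell death.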 Unmarked numbers belong to inactive results. The source made the active and inactive calls. How the source made its calls: active means growth percent below 10; inactive means the rest.

Regarding `O=C(Cn1c2c(c3ccccc31)CCCC2)Nc1ccc(-c2nc3ccccc3s2)cc1`, the growth is 88.8% in [1]; 116% in assay [2]; 107% in assay [3]; 99.5% in assay [4]; 104% in assay [5]; 114% in [6]. The growth was 83.8% in assay [7], 110% in assay [8], 112% in assay [9] and 109% in [10].

In the case of `O=C(Cn1c(=O)sc2nc3ccccc3nc21)Nc1ncc(Cc2cccc(Cl)c2Cl)s1`, the growth in [1] was 101%; in [2], 97.5%; in assay [3] it was 97%; in [4] it was 101%; in [5] it was 102%; in [6], 95.1%. In addition, the growth was 81.3% in [7], 111% in assay [8], 90.2% in [9] and 89.6% in [10].

In the case of `COC(=O)/C=C1/SC(=Nc2ccc(C)cc2)N(CCc2c[nH]c3ccc(O)cc23)C1=O`, the growth in assay [1] was -27.4% (active); in [2], 1.84% (active); in assay [3], 29.4%; in assay [4], 108%; in assay [5] it was 51.1%; in [6], 98.4%. Besides, the growth is 27.5% in assay [7], 32.7% in [8], 55.1% in [9] and 50% in assay [10].

Regarding `O=C1/C(=C/c2ccc(F)cc2)COc2ccc(O)cc21`, the growth in assay [1] was 1.11% (active); in [2], -19% (active); in [3] it was 87.4%; in assay [4] it was 96.9%; in assay [5], 93.4%; in assay [6] it was 123%. The growth in assay [7] is 84.9%; in assay [8] it was 92.4%; in assay [9], 94.1%; in [10] it was 93.2%.

Take `C=C1C(=O)O[C@H]2[C@H]1CC/C(COC(=O)N[C@H]1C[C@H](O[C@H]3C[C@](O)(C(=O)CO)Cc4c(O)c5c(c(O)c43)C(=O)c3c(OC)cccc3C5=O)O[C@@H](C)[C@H]1O)=C\CC[C@@]1(C)O[C@@H]21`: the growth is 5.44% (active) in [1]; -24.2% (active) in assay [2]; 66% in assay [3]; 96.4% in assay [4]; 62.5% in assay [5]; 107% in assay [6]. Besides, the growth is 56.7% in assay [7], -8.47% (active) in [8], 73% in assay [9] and 100% in assay [10].

For the compound `COc1ccc(-c2nnc3n(C)c(=O)c4ccccc4n23)cc1N`, the growth in [1] was 21.7%; in assay [2], 20%; in [3] it was 33.6%; in [4], 45.2%; in assay [5], 59.3%; in [6], 22%. Besides, the growth is 51.9% in assay [7], 6.12% (active) in assay [8], 32% in assay [9] and 22.8% in assay [10].

With `Fc1cc2c(cc1Cl)N(c1ncnc3ccc(-c4cnc5[nH]ncc5c4)cc13)CC2`, the growth in [1] was 57.1%; in assay [2], 60.3%; in [3], 60.9%; in assay [4] it was 38.4%; in assay [5], 66.4%; in [6] it was 50.8%. Moreover, the growth in [7] is 13.2%; in assay [8] it was 60.4%; in assay [9] it was 25.9%; in [10] it was 65.2%.

On to `C/C(Nc1ccc(Cl)c(Cl)c1)=C1\CCOC1=O`, for which the growth in [1] is 83.6%; in [2], 61.3%; in [3] it was 102%; in assay [4] it was 87.5%; in assay [5] it was 72.4%; in assay [6] it was 121%. The growth is 83.8% in [7], 100% in [8], 98% in assay [9] and 86.7% in assay [10].

For the compound `Cc1nnc(-n2c(O)cc(=O)n(-c3ccccc3)c2=S)nc1/C=C/c1ccc(N(C)C)cc1`, the growth in assay [1] was 36.2%; in assay [2], 16.1%; in assay [3] it was 53.3%; in assay [4], 82.7%; in assay [5] it was 50.3%; in [6], 45.6%. Moreover, the growth in assay [7] is 58.1%; in [8] it was 44.3%; in assay [9], 47.8%; in assay [10] it was 44.6%.

For the compound `O=C(Nc1ncc(Cc2ccc(Cl)c(C(F)(F)F)c2)s1)c1ccc2nnsc2c1`, the growth in assay [1] was 57%; in assay [2], 40.8%; in [3], 54.8%; in assay [4], 55.8%; in [5] it was 50.7%; in [6] it was 62.5%. The growth in assay [7] is 67.9%; in assay [8], 58.5%; in [9], 84%; in assay [10] it was 40.9%.

With `CCCCCOc1ccc(C(=O)/C(Br)=C/C(=O)O)cc1`, the growth is 91.9% in [1]; 77.8% in [2]; 114% in assay [3]; 108% in assay [4]; 105% in assay [5]; 109% in assay [6]. The growth is 85.6% in [7], 100% in [8], 102% in [9] and 95% in assay [10].

On to `CCN(CC)CCNC(=O)c1cn2ncnc(Oc3ccc(NC(=O)Nc4ccc(Cl)c(C(F)(F)F)c4)c(F)c3)c2c1C`, for which the growth was -32.3% (active) in assay [1]; -16.6% (active) in assay [2]; 45.4% in assay [3]; 54.6% in assay [4]; 6.15% (active) in assay [5]; 82% in assay [6]. In addition, the growth was -36.6% (active) in [7], -3.03% (active) in assay [8], -7.92% (active) in assay [9] and 56.8% in assay [10].

As to `O=C(NCc1ccccc1)Nc1ccccc1CNc1nc(Nc2ccc(OCCN3CCCC3)cc2)ncc1Cl`, the growth in assay [1] was 7.02% (active); in [2] it was 76.1%; in [3] it was 89.9%; in [4], 112%; in [5], 81.2%; in [6] it was 99.3%. Besides, the growth in [7] is 100%; in assay [8], 104%; in assay [9], 98%; in assay [10], 92.2%.

Consider `COC(=O)c1c2c(c(C)[n+]([O-])c1C)C(=O)C=C(NCc1ccc(OC)cc1)C2=O`, for which the growth in assay [1] is -0.642% (active); in [2], -16.5% (active); in [3] it was 1.17% (active); in assay [4], -54.6% (active); in [5], -98.5% (active); in assay [6], 8.27% (active). The growth in assay [7] was -61.5% (active); in assay [8] it was -40.5% (active); in assay [9], -10.2% (active); in assay [10], -7.81% (active).

Take `Cc1cccc2c1NC(=O)C2(c1ccc(O)cc1)c1ccc(O)cc1`: the growth in assay [1] is 89%; in assay [2], 80.9%; in assay [3], 4.88% (active); in assay [4], 75.9%; in assay [5], -16% (active); in [6], 89.5%. Moreover, the growth in assay [7] is 45.7%; in [8], 25.6%; in assay [9], -5.53% (active); in [10], 11%.

For the compound `CS(=O)(=O)C1=CN(CCO)C(=O)N2CCCN=C12`, the growth in assay [1] was 115%; in [2], 119%; in assay [3], 108%; in [4], 99.4%; in assay [5], 115%; in assay [6], 97.5%. The growth in assay [7] is 102%; in [8], 105%; in [9], 97%; in assay [10], 106%.

As to `CC1=C(C(=O)OC(C)C)C(c2ccc3c(c2)OCO3)NC(=S)N1` (stereo not given), the growth in [1] was 103%; in assay [2], 87.7%; in assay [3], 102%; in [4], 105%; in assay [5] it was 98.4%; in assay [6] it was 105%. In addition, the growth in [7] is 99.9%; in assay [8], 121%; in [9] it was 97.3%; in [10], 101%.

Consider `COc1cc(-c2cc(-c3ccc(N(C)C)cc3)nc(N3CCC(O)CC3)c2C#N)cc(OC)c1OC`, for which the growth is 13.4% in assay [1]; -5.93% (active) in [2]; 16.4% in assay [3]; 20.6% in assay [4]; 50.8% in assay [5]; 35.3% in assay [6]. Also, the growth in assay [7] is 7.25% (active); in assay [8], -14.6% (active); in assay [9] it was 17%; in [10] it was 14.9%.

As to `CCOC(=O)Cn1c(O)c(N=Nc2ccc(S(N)(=O)=O)cc2)c2cc(Br)ccc21`, the growth was 75.3% in assay [1]; 79.5% in [2]; 56.5% in assay [3]; 85.9% in [4]; 31.2% in assay [5]; 81.9% in assay [6]. The growth in assay [7] is 73%; in [8], 84.9%; in assay [9], 89.7%; in assay [10] it was 89.7%.

For `Cn1ccnc1C(=O)C(=O)Nc1ccc(CC(=O)Nc2ccccc2)cc1`, the growth is 106% in [1]; 107% in [2]; 109% in assay [3]; 101% in [4]; 110% in [5]; 115% in [6]. In addition, the growth in [7] was 103%; in assay [8], 108%; in [9], 101%; in assay [10], 103%.

Regarding `Cn1cc(-c2csc(-c3ccc(Cl)cc3)n2)c2cccnc21`, the growth in assay [1] was 0.516% [100 µM] (active); in [2] it was -24.4% [100 µM] (active); in assay [3], 13.5% [100 µM]; in [4], -49.3% [100 µM] (active); in assay [5], -28.1% [100 µM] (active); in assay [6], -57.1% [100 µM] (active). In addition, the growth in assay [7] was -21.5% [100 µM] (active); in assay [8], -75.7% [100 µM] (active); in [9], 9.04% [100 µM] (active); in assay [10], -35.5% [100 µM] (active).

In the case of `CC(=O)c1cc(O)c2ccccc2c1O`, the growth is 110% in assay [1]; 46.4% in [2]; 86.3% in [3]; 109% in assay [4]; 93.4% in assay [5]; 102% in assay [6]. The growth was 52.8% in [7], 91.7% in [8], 123% in [9] and 87% in assay [10].

For `Cc1ccc(-c2nc(/C=C3/C(=O)Nc4ccccc43)c3ccccn23)cc1`, the growth in assay [1] is 73.4%; in assay [2] it was 79.3%; in assay [3], 82%; in assay [4] it was 80.5%; in assay [5], 115%; in assay [6], 92.6%. In addition, the growth in assay [7] was 22.9%; in [8] it was 119%; in assay [9], 85.7%; in [10], 75.6%.

Turning to `O=C1/C(=C/c2ccc(Cl)cc2)COc2ccc(O)cc21`, the growth in [1] was 5.45% (active); in assay [2] it was -31.8% (active); in assay [3], 77.8%; in assay [4], 88.7%; in [5], 84%; in [6], 132%. Also, the growth was 78.6% in assay [7], 75.5% in assay [8], 83.1% in assay [9] and 88.7% in [10].

Turning to `O=Cc1ccc([N+](=O)[O-])s1`, the growth in assay [1] is 63.2%; in assay [2], 94.6%; in assay [3], 87.1%; in assay [4], 93.7%; in assay [5] it was 98.3%; in [6], 109%. Moreover, the growth is 79.8% in assay [7], 105% in assay [8], 113% in [9] and 95.2% in [10].

On to `CC(C)(C)c1cc(-c2nc3ccc(N4CCN(S(C)(=O)=O)CC4)cc3[nH]2)cc(C(C)(C)C)c1O`, for which the growth in assay [1] was 56.2%; in [2], 79.5%; in [3], 78.9%; in [4], 105%; in [5], 88.6%; in [6] it was 79.5%. The growth in assay [7] was 96.4%; in assay [8], 98.8%; in assay [9], 86.4%; in [10], 93.1%.
